CCHF vOTU inh-1: CCHFV vOTU protease inhibition; actives 0.55% (n = 370,000); AID 651958; inhibition, % at 11.5 µM; Pep-AMC fluorescence; also: 0% = vehicle wells with enzyme and 100% = no enzyme wells
SSB-PriA inh: inhibitors of Klebsiella pneumoniae PriA binding to SSB C-terminal tail. AlphaScreen SSBct-PriA binding, biotinylated peptide. inhibition, % at 33 µM. actives 0.6% (n = 430,000); in the data active = inhibition mostly above about 37%, no sharp cut-off; inactive = mostly below about 20%;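 also: plate controls were negative control peptide for no effect and reference peptide for full effect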
DUSP3 inh: inhibitors of human VHR1 phosphatase (DUSP3); P51452; recombinant VHR phosphatase, pNPP absorbance; inhibition, % at 13.3 µM; actives 0.52% (n = 290,000); AID 1654; in the data active = inhibition above about 50%
Target sequence (P51452 whole entry, looked up): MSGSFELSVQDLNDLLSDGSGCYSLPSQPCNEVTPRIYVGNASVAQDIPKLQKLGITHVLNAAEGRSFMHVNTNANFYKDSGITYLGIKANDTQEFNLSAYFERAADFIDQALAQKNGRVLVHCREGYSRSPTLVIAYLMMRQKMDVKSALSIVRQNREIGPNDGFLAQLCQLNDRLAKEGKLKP
ugtP null kill: kills S. aureus RN4220 lacking UgtP. S. aureus RN4220 ugtP deletion, OD600 growth, 16 h. growth inhibition, % (no concentration beside the values). actives 0.54% (n = 330,000); in the data active = growth inhibition above about 68%;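 also: plate controls were untreated wells for no effect and antibiotic for full effect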
Sa RN4220 lethal: S. aureus RN4220 growth inhibition | OD600, 16 h | inhibition, % (test concentration not listed) | actives 0.33% (n = 330,000); in the data active = inhibition above about 85%;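 also: plate controls were untreated cells for no effect and reference antibiotic for full effect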
CCHF vOTU inh-2: confirmation of CCHF virus vOTU protease inhibitors. shares compounds with CCHF vOTU inh-1. AID 686976. Recombinant CCHFV vOTU, Pep-AMC fluorescence. inhibition, % at 11.5 µM. actives 17% (n = 1,900)
Starred values were filed as active, the others as inactive; . = no result given. Shown are actives, neighbours in structure and some others; about 1.5% of the full set was active somewhere. Rule as the data show it, unless noted: active = inhibition above about 30%; inactive = the rest.

SMILES	CCHF vOTU inh-1	SSB-PriA inh	DUSP3 inh	ugtP null kill	Sa RN4220 lethal	CCHF vOTU inh-2
Cc1cccc(NNC(=O)C(=O)NNc2cccc(C)c2)c1	-1.8	-1.2	5.4	6.9	4.6	.
CS(=O)(=O)c1ccc(N2CCN(S(=O)(=O)c3cccs3)CC2)c([N+](=O)[O-])c1	34.5*	-4.2	.	0.7	4.0	-17.6
CCSC1=N/C(=C\c2ccccc2)C(=O)N1c1ccc(OC)cc1	30.2*	-15.5	-16.8	16.1	-0.8	-11.4
Cc1c(Cl)cccc1NC(=O)NCCn1ncccc1=O	.	-15.0	.	.	.	.
COc1ccc(-c2cc(=O)c3ccccc3o2)cc1	-287.8	-2.1	25.8	10.6	12.7	.
CCOC(=O)C(C)Oc1cccc2c(=O)[nH]ccc12 (stereo not given)	.	-6.0	.	.	.	.
Fc1ccc(NC(=S)Nc2cccc3cnccc23)cc1	50.1*	15.8	21.7	3.1	6.7	64.8*
CC(C)(C)c1ccc(/C=N/OCC(=O)NCc2ccc(F)cc2)cc1	45.6*	.	5.0	.	.	13.4
CC(C)C[C@H](NC(=O)c1[nH]cnc1C(=O)N[C@@H](Cc1ccccc1)C(=O)OCc1ccccc1)C(=O)OC(C)(C)C	29.9*	-1.2	24.4	.	.	17.9
CC(C)N1CCC(CNS(=O)(=O)c2cc(Cl)ccc2Cl)CC1	.	-6.0	.	.	.	.
O=C(NCc1ccccc1)c1csc(Nc2ccccc2)n1	.	-8.0	.	.	.	.
CS(=O)(=O)Oc1ccc(Br)c2cccnc12	10.0	-10.8	12.5	12.3	5.5	.
O=C1C(=O)c2ccccc2C(O)=C1c1ccccc1F	-5.7	-5.7	19.1	7.0	12.5	.
CCN(C[C@H]1N[C@@](Cc2ccccc2)(C(=O)OC)[C@H]2C(=O)N(Cc3ccccc3)C(=O)[C@@H]12)S(=O)(=O)c1ccc(OC)cc1	1.8	6.6	.	2.2	3.5	.
CN(C)C(CNC(=O)C(=O)Nc1cc(Cl)ccc1C#N)c1cccs1 (stereo not given)	.	12.0	.	.	.	.
Cc1ccc(C2CC(=O)N3CN(c4ccc(Br)cc4)CSC3=C2C#N)o1 (stereo not given)	29.6*	-4.9	10.7	-2.7	-0.1	-1.5
Cc1cc(C)n(-c2ncc(NC(=O)c3c(F)cccc3Cl)cn2)n1	.	-16.0	.	.	.	.
CNS(=O)(=O)c1ccc2nc(N)sc2c1	.	2.0	.	.	.	.
CC1(C)Cc2cccc(OCC(=O)NCCn3nc(-c4ccco4)n(C4CC4)c3=O)c2O1	.	-3.0	.	.	.	.
Cn1ccc2c(N3CCCC3)cc3c(c21)C1CCC3O1 (stereo not given)	38.4*	.	.	.	.	-14.2
CCOC(=O)c1oc2c(c1C)/C(=N/O)CCC2	32.7*	.	-6.5	.	.	-7.1
Cn1cnnc1SCCCNC(=O)Nc1ncccn1	.	0.0	.	.	.	.
CCN(CC)CCC(=O)N1c2ccccc2CCc2ccc(NC(=O)OC)cc21	6.1	5.9	-6.1	1.7	1.2	.
O=C(CSc1nccn2nc(-c3ccccc3)cc12)Nc1ccc(Oc2ccccc2)cc1	.	2.0	.	.	.	.
CCN(Cc1ccc(OC)c(COC)c1)CC1CCCN(CCc2cccc(F)c2)C1 (stereo not given)	-9.6	-1.9	36.0	1.3	-2.1	.
SMILES	CCHF vOTU inh-1	SSB-PriA inh	DUSP3 inh	ugtP null kill	Sa RN4220 lethal	CCHF vOTU inh-2
CCOC(=O)c1c(C)oc2c1C(=O)c1ccccc1C2=O	16.3	22.7	1.1	15.7	20.2	.
CCc1nnc(N/N=C/c2cc(Br)c(O)cc2O)n1N	96.3*	.	4.9	.	.	13.5
CC(=O)Nc1ccc(S(=O)(=O)NCC(=O)OCC(=O)N2CCc3ccccc32)cc1	29.6*	5.0	22.8	5.2	4.2	-15.2
CCN(CC)CCCN1C(=O)C(=O)/C(=C(/O)c2ccccc2)C1c1cc(OC)ccc1OC (stereo not given)	53.8*	.	16.1	.	.	-27.8
CCOC(=O)c1cnn2c1OCCC2	.	-12.0	.	.	.	.
COC(=O)c1ccc(C2CCN(C(=O)c3ccc4ccccc4c3)CC2)cc1	.	0.0	.	.	.	.
Nc1ccc2nn(-c3cccc4ccccc34)nc2c1	60.4*	0.3	16.8	-1.6	6.2	11.8
Cc1cc(OC(=O)c2ccccc2I)c([N+](=O)[O-])c(=O)[nH]1	.	-7.0	.	.	.	.
OCCN(Cc1ccccc1)CC(O)COc1ccc(-c2ccccc2)cc1 (stereo not given)	30.5*	-7.0	26.1	5.1	0.2	-11.6
O=C1C(=Cc2cn(-c3ccccc3)nc2-c2ccc(OCc3ccccc3)cc2)SC(=S)N1CCS(=O)(=O)O	30.3*	.	.	.	.	10.7
